Assay results: the supplement of paper PMC11732987, “Enantioselective OTUD7B fragment discovery through chemoproteomics screening and high-throughput optimisation” (Communications Chemistry, 2025)

Key:
Experiment in all cases: log2 ratio of Biotin-Ahx-Ub-VS probe labelling (fragment/DMSO); higher = less target engagement (more negative = stronger competition), active = hit call of the paper (q ≤ 0.05, log2 ratio ≤ -1)
Settings in all cases: compound concentration: 200 uM; treatment time: 3 h
USP34 = USP34 (UniProt Q70CQ2)
Sequence of USP34 (Q70CQ2 whole entry, the tested form may be a part): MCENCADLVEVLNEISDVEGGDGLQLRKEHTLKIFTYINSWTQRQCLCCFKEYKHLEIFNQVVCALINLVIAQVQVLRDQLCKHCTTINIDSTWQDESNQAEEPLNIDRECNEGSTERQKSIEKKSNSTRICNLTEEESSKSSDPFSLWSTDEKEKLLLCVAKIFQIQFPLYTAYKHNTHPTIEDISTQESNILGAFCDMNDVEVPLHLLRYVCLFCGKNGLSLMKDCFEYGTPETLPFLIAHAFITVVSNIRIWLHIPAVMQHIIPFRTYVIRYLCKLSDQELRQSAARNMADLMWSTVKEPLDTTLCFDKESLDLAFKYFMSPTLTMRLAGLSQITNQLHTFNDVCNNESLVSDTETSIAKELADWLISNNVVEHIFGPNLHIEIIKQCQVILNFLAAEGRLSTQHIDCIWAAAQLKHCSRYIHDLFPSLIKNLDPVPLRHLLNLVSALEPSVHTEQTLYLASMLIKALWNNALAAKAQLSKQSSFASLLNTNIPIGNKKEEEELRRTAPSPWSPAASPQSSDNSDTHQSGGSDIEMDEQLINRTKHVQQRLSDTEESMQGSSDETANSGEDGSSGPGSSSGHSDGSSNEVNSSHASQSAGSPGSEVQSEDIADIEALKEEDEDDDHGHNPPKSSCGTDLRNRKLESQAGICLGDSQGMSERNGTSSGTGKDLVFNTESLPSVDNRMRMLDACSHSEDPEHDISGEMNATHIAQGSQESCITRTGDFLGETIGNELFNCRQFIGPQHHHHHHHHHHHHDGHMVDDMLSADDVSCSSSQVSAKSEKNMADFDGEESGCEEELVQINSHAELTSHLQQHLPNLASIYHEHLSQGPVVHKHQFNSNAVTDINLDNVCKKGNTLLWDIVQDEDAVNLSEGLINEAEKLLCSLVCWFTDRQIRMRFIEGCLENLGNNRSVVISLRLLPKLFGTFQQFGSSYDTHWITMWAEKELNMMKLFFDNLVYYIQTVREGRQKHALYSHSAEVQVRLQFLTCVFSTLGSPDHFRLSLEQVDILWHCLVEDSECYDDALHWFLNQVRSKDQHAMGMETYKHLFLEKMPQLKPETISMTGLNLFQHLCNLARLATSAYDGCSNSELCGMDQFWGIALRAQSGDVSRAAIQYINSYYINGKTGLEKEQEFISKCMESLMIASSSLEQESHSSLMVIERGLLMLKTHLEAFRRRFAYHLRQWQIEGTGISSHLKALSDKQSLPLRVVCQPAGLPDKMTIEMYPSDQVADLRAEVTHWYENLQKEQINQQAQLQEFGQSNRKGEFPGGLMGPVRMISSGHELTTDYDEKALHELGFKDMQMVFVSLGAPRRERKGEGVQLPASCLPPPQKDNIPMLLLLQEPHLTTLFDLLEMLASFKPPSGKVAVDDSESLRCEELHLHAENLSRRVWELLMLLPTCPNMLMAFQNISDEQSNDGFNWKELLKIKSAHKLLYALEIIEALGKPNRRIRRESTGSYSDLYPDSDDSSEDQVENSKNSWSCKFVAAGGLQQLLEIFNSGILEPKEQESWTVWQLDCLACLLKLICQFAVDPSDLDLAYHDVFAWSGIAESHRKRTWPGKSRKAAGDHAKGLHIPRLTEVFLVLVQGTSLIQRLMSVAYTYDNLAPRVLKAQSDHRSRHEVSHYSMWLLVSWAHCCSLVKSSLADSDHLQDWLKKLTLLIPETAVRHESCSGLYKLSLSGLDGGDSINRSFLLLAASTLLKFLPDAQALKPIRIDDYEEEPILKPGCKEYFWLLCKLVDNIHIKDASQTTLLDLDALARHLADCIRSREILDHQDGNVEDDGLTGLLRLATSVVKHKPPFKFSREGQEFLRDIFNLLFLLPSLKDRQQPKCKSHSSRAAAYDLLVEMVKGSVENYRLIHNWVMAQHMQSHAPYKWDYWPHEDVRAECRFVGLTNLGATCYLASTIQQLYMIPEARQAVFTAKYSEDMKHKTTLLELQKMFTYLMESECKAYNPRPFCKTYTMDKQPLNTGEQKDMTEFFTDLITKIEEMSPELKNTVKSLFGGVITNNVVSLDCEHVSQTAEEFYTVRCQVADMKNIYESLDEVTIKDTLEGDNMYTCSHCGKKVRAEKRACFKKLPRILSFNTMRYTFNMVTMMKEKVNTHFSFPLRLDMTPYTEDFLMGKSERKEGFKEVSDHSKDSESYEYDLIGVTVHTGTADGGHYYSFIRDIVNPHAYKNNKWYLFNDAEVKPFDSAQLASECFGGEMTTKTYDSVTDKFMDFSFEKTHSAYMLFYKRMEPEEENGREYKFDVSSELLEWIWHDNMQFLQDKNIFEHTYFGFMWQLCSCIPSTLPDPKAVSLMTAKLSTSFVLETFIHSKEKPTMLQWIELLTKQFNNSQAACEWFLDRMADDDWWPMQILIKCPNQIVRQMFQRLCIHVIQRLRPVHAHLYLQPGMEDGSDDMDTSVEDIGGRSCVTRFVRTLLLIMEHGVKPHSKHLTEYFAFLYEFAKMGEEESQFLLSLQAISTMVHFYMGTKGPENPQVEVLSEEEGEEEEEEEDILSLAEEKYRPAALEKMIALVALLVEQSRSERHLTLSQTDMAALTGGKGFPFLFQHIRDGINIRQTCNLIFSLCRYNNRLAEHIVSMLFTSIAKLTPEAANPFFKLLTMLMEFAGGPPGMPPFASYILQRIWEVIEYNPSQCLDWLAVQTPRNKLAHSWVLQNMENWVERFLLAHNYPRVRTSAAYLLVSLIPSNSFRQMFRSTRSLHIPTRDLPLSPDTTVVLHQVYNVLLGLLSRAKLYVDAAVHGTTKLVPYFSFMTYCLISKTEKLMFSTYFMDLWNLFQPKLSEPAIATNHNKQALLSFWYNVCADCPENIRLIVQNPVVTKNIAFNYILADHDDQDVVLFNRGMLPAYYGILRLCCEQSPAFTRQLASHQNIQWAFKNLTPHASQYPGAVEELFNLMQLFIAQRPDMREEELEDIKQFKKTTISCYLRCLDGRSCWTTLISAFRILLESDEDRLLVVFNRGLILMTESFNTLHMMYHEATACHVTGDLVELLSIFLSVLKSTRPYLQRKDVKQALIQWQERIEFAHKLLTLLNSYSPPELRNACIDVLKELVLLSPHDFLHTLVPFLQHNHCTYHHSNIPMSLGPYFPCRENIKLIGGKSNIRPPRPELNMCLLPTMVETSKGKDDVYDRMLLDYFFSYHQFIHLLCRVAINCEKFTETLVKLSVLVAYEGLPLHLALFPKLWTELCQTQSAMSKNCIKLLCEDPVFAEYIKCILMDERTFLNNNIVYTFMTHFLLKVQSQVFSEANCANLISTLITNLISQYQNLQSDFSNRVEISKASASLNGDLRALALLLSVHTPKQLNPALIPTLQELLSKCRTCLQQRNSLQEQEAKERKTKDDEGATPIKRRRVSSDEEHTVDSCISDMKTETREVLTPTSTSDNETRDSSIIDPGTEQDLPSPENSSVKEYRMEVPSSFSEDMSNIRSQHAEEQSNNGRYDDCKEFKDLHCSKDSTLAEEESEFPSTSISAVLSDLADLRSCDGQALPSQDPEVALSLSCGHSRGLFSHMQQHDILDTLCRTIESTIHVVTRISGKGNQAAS
How it was run: (§1)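 Labelling with Biotin-Ahx-Ub-VS (0.5 µM final, 1 h) followed a 3 h triplicate treatment of HEK293T lysate (495 µg per sample, Tris/CHAPS/IGEPAL buffer with protease inhibitors) with fragment at 200 µM or vehicle. Labelled DUBs were NeutrAvidin-enriched, digested with LysC and trypsin, and run by diaPASEF LC-MS/MS. The values, average log2 fragment/vehicle ratios by unpaired t-test, come from global-median-normalised Spectronaut label-free quantities. Proteins with ≥2 unique peptides were used.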

USP36 = target: T1, USP36 (UniProt Q9P275)
T1 sequence (whole entry): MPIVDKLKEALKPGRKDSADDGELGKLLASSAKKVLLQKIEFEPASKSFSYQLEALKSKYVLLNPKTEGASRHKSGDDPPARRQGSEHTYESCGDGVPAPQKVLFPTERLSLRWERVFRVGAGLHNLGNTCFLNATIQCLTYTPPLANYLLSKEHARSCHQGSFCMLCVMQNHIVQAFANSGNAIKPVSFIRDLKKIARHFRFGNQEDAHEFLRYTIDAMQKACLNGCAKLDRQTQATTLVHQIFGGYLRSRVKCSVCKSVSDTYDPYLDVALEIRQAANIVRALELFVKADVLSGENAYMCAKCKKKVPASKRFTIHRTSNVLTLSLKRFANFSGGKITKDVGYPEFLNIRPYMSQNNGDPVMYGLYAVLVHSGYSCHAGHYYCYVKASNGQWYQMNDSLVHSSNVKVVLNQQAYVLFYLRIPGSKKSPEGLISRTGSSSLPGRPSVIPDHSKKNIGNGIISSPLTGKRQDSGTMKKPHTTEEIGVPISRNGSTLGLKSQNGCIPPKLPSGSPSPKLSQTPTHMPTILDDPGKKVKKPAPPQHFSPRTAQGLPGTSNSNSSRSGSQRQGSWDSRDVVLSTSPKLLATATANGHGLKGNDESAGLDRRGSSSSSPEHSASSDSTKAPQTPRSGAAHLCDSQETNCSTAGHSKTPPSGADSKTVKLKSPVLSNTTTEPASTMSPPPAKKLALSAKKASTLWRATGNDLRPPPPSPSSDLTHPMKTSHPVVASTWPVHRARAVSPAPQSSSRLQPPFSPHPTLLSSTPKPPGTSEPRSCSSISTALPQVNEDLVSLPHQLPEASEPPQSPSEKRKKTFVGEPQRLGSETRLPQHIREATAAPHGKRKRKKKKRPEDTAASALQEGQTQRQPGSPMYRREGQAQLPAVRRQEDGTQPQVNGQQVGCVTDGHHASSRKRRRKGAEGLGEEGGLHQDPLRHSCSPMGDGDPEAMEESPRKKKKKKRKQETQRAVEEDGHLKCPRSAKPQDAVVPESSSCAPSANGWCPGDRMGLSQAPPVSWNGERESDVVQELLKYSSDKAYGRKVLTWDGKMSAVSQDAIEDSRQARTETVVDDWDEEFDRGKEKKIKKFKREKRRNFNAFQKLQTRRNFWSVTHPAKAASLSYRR
How it was run: as §1

USP38 = target: T2, USP38 (UniProt Q8NB14)
T2 sequence (whole entry): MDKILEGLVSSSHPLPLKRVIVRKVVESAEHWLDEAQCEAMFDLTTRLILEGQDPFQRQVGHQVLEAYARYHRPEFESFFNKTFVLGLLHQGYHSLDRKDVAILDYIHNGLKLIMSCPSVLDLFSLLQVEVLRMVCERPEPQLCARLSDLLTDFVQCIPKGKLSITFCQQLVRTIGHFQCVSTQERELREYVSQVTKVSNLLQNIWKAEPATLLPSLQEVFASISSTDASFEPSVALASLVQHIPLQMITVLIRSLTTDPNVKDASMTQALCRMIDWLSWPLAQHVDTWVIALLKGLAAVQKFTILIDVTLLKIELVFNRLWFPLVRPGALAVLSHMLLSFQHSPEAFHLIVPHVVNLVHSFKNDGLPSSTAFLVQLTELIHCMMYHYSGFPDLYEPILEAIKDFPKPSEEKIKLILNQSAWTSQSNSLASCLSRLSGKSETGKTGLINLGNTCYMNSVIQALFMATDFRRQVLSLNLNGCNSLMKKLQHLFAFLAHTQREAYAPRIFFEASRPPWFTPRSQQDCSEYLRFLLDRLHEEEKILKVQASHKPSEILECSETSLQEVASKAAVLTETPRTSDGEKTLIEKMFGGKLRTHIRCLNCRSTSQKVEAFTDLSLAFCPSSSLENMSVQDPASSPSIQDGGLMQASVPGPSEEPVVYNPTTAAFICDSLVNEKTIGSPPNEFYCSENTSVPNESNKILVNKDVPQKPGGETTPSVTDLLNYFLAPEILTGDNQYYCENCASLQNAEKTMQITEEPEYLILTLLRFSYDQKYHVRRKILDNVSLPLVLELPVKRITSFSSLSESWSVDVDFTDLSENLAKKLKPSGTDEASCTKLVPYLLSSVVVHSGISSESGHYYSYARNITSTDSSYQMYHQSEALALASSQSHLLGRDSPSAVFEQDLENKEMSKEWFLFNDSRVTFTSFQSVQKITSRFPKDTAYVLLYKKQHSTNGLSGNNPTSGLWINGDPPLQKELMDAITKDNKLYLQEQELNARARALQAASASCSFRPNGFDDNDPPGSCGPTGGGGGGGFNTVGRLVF
How it was run: as §1

USP39 = target: T3, USP39 (UniProt Q53GS9)
T3 sequence (whole entry): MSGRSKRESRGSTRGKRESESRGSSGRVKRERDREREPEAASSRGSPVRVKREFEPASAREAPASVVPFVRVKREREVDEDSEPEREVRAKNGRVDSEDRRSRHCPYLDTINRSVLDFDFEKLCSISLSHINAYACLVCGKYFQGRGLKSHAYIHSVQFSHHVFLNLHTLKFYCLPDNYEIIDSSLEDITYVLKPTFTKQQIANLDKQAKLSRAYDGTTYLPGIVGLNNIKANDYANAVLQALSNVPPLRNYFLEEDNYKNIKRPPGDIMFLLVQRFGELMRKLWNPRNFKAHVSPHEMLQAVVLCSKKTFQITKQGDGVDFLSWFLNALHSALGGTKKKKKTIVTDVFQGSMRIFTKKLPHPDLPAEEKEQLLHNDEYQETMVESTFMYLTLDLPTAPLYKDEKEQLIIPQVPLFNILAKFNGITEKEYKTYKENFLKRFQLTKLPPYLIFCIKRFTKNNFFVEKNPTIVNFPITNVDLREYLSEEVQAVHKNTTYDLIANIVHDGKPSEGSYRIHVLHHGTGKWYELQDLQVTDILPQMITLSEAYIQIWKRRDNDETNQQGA
How it was run: as §1

USP4 = target: T4, USP4 (UniProt Q13107)
T4 sequence (whole entry): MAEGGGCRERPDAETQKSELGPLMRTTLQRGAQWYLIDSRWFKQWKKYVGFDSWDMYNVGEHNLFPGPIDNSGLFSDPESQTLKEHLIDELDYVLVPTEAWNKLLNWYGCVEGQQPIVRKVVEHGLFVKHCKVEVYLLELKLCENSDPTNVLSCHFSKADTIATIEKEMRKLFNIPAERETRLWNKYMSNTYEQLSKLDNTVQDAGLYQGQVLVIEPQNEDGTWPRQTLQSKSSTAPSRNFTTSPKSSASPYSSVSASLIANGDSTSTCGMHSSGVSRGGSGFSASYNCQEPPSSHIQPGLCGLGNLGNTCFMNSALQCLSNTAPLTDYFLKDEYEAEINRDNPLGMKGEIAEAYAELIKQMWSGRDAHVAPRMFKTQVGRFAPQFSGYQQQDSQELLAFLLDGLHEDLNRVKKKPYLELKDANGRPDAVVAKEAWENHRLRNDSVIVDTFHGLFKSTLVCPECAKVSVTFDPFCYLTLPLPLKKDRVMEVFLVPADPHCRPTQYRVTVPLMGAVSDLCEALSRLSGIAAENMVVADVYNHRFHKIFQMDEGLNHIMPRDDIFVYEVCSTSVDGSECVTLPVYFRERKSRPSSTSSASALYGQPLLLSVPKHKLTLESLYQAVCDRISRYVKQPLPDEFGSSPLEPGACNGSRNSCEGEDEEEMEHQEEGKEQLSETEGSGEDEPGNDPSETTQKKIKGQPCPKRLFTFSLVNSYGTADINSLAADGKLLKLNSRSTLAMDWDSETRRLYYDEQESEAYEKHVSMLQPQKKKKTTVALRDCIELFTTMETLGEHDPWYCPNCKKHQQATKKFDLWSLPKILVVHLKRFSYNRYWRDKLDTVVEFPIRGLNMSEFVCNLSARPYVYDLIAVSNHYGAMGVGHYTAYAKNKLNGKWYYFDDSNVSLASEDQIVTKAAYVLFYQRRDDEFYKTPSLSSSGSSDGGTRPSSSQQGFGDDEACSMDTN
How it was run: as §1

Measured: log2 ratio of Biotin-Ahx-Ub-VS probe labelling

O=C(CCl)N1CCC(S(=O)(=O)c2ccc(F)cc2)CC1
inactive: USP34 -0.128 | USP36 -0.00998 | USP38 -0.00588 | USP39 0.031 | USP4 -0.218
